# Measured values taken from PubChem BioAssay (NCATS).
# Values without a mark were called inactive. A call without a number means that no potency is given here. Active and inactive are the calls of the source. Calls come from the whole dose curve; as a rule, active = well fitted inhibition curve with a large enough effect; inconclusive = small, poorly fitted or top-dose-only effect; inactive = flat fitted curve, though single readings scatter. *1 amine or outer side, *2 acyl side, *3 side chain or, on linkers, in order; H or OH if unused. Where a SMILES comes first, the peptide text is derived from it. [ ]: non-standard residue; d: D form. X13 = O=C(C(CC(O)CO)O[*:1])[*:2]; NMeV = CN[CH](C(=O)O)C(C)C; NMeA = CN[CH](C)C(=O)O; βAla = NCCC(=O)O
# Tested on: Nanoluciferase (engineered Oplophorus gracilirostris luciferase)
# Experiment: Primary Nanoluciferase (NLuc) qHTS assay for identification of artifact compounds. (AID 1845222)
# Conditions: NLuc-conditioned medium, Nano-Glo luminescence, 5 min; series mostly up to 54.1 µM
# Summary of the method: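 Compounds are pinned into diluted (1:55) conditioned medium of NLuc-expressing S16 cells and held 15 min at room temperature protected from light. Nano-Glo substrate follows, and luminescence is read 5 min later.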
# Potency is the fitted concentration of half-maximal effect.
Structure (SMILES),Potency,"activity, negative = inhibition"
CCCC/C=C\CCCCCc1cc(=O)c2ccccc2n1C,inactive,
C=C1C(=O)O[C@@H]2C[C@]3(C)[C@@H](CCC(C)=O)[C@@H]3C[C@H]12,inactive,
CC1=C2C[C@H]3OC(=O)[C@H](O)[C@@]4(O)[C@@H](C)[C@@H](O)[C@H](O)C([C@@]2(C)[C@H](O)[C@@H](O)C1)[C@@]34C (some centres undefined),inactive,
O=C(O)c1ccc(NC(=O)[C@H](CC2CCCC2)n2cnc(C(F)(F)F)c2)nc1,inactive,
CC1(C(=O)O)CCCC2(C)C3CC4C5CC3(CCC12)CC45C (centres undefined),inactive,
O=C(NC/C=C/CN1CCN(c2cccc(Cl)c2Cl)CC1)c1ccc(-c2ccccn2)cc1,inactive,
CC(=O)NC(C(=O)OC1CCC(C)(C)C2CC=C3C(=O)OCC3C12C)C(C)C (centres undefined),inactive,
CC(=O)OCC1=CCC2C(C)(C)CCCC2(C)C12CCC(C)(CC(=O)O)O2 (centres undefined),inactive,
COC(=O)C(CC1(O)c2ccccc2N2C(=O)C(C)(C)N(O)C21)n1cnc2ccccc2c1=O (centres undefined),inactive,
COc1ccc(S(=O)(=O)Nc2nc(-c3cccc([N+](=O)[O-])c3)cs2)cc1OC,9.53 µM (active),
C=CCC/C=C/C#CCCCCCCCC[C@H]1C(=O)O[C@H](C)[C@@H]1O,inactive,
CCOC(=O)COc1ccc2c(c1)C[C@@H](NC[C@H](O)c1cccc(Cl)c1)CC2,inactive,
CCCCC(=O)N1c2ccccc2NC2=C(C(=O)CCC2)C1c1ccccc1Cl (centres undefined),inactive,
C[C@H]1[C@H](C)CC[C@]2(C(=O)O)CC[C@]3(C(=O)O)C(=CCC4[C@@]5(C)CC[C@H](O[C@@H]6O[C@@H](C)[C@H](O)[C@@H](O)[C@H]6O)C(C)(C)C5CC[C@]43C)[C@H]12 (some centres undefined),inactive,
C=C(C(=O)O)[C@@H]1CC[C@@]2(C)CCC[C@@](C)(O)[C@@H]2C1,inactive,
OC[C@H]1O[C@@H](Oc2cc(O)cc(-c3cc4ccc(O[C@@H]5O[C@H](CO)[C@@H](O)[C@H](O)[C@H]5O)cc4o3)c2)[C@H](O)[C@@H](O)[C@@H]1O,inactive,
COc1ccnc(CCc2nc3ncccc3[nH]2)c1,inactive,
Cc1oc2nc3c(c(NC(=O)CN4CCCC4=O)c2c1C)CCCC3,inactive,
C/C=C/C1OC2=C(C(=O)OC2(C)O)C(O)C1O (centres undefined),inactive,
O=C(Nc1ccn(Cc2c(F)cccc2C(F)(F)F)n1)c1c(F)cccc1F,,3.13% [at 11.6 µM]

Structure (SMILES),Potency,"activity, negative = inhibition"
COc1ccc(C(=O)NCc2cc(C(C)C)no2)cc1OC1CCN(C)CC1,inactive,
C=C1CC[C@H]2[C@@](C)(CCC(O)[C@@]2(C)CO)[C@@H]1/C=C/C(=C\C(=O)O)C(=O)O (some centres undefined),inactive,
NC(=O)[C@H](Cc1ccccc1)NC(=O)[C@H](CCCN=C(N)N)NC(=O)C12CC3CC(CC(C3)C1)C2,,3.23% [at 11.6 µM]
COc1cc(C(C)=O)ccc1O[C@@H]1O[C@H](CO)[C@@H](O)[C@H](O)[C@H]1O,inactive,
CCCC(=O)Nc1cccc(NC(=O)c2ccccc2Br)c1,inactive,
Cc1occc(=O)c1O[C@@H]1O[C@H](COC(=O)CC(C)(O)CC(=O)O)[C@@H](O)[C@H](O)[C@H]1O (some centres undefined),inactive,
Cc1cc(Cn2cnc3c2CC(C(=O)O)N(C(=O)C(c2ccccc2)c2ccccc2)C3)ccc1N(C)C (centres undefined),inactive,
CSCC[C@H](NC(=O)[C@H](CO)NC(=O)[C@H](CCC(=O)O)NC(C)=O)C(=O)N[C@H](C=O)CC(=O)O (Ac-ESMD-aldehyde),,3.03% [at 11.6 µM]
CCC(=O)OCC(=O)[C@@]1(OC(=O)CC)[C@@H](C)C[C@H]2[C@@H]3CCC4=CC(=O)C=C[C@]4(C)[C@@]3(F)[C@@H](O)C[C@@]21C,inactive,
C[C@@H]1O[C@@H](O[C@@H]2[C@@H](O)[C@H](O[C@H]3[C@H](O[C@H]4CC[C@@]5(C)C(CC[C@]6(C)C5CC=C5[C@@H]7CC(C)(C)CC[C@]7(C(=O)O[C@@H]7O[C@H](CO)[C@@H](O)[C@H](O)[C@H]7O)CC[C@]56C)C4(C)C)O[C@H](C(=O)O)[C@@H](O)[C@@H]3O)OC[C@H]2O)[C@H](O)[C@H](O)[C@H]1O (some centres undefined),,2.29% [at 11.6 µM]
COc1ccc(CCc2nc3cc(-c4c(C)noc4C)ccc3n2C[C@H](C)N2CCOCC2)cc1Cl,inactive,
C=C1CCc2occ(C)c2[C@H]2[C@H]1[C@@]13O[C@@]1(C[C@@H](C)[C@H]3OC(C)=O)[C@H]1O[C@@]21C,inactive,
CC(NC(=O)c1ccccc1N)C(=O)O (centres undefined),inactive,
CC1(C)COC(=O)[C@@H]1O[C@@H]1O[C@H](CO)[C@@H](O)[C@H](O)[C@H]1O,inactive,
O=C(O)CCc1c(C(=O)O)[nH]c2cc(Cl)cc(Cl)c12,inactive,
CC1(C)CC[C@]2(C(=O)O)CC[C@]3(C)C(=CCC4[C@@]5(C)C[C@H](O)[C@H](O[C@@H]6O[C@H](CO)[C@@H](O)[C@H](O)[C@H]6O)[C@@](C)(CO)C5[C@H](O)C[C@]43C)[C@@H]2C1 (some centres undefined),inactive,
CCC(C)C1NC(=O)C2CCCN2C(=O)C(CC(O)CO)OC(=O)CCNC(=O)C(C)N(C)C(=O)C(C(C)C)N(C)C1=O (centres undefined) (cyclo([X13]PI[NMeV][NMeA][βAla]); configuration not given here),inactive,
CC(C)C1NC(=O)CNC(=O)C2CCCN2C(=O)C(Cc2c[nH]c3ccccc23)NC(=O)CNC(=O)C(Cc2ccc(O)cc2)NC(=O)CNC1=O (centres undefined) (cyclo(GVGYGWP); configuration not given here),inactive,
CC1(C)CC[C@]2(C(=O)O)CC[C@]3(C)C(=CCC4[C@@]5(C)C[C@@H](O)[C@H](O)[C@](C)(CO)C5CC[C@]43C)[C@@H]2[C@@H]1O (some centres undefined),inactive,
